Results taken from the supplement of paper PMC13380429.

These compounds were tested on Vero E6 infected with SARS-CoV-2 (assay: morphology score (similarity to uninfected cells); higher = more like uninfected cells). Conditions: 24 h.

SMILES | morphology score
CCOC(=O)[C@H](CCc1ccccc1)N[C@@H](C)C(=O)N1[C@H](C(=O)O)C[C@@H]2CCC[C@@H]21 [ramipril] (10 µM) | 0.0476
Cc1c(CN(C)C(=O)/C=C/c2cnc3c(c2)CCC(=O)N3)oc2ccccc12 (10 µM) | 0.182
O=C(O)c1cc(=O)[nH]c(=O)[nH]1 [orotic-acid] (10 µM) | 0.104
NS(=O)(=O)NCc1csc2ccccc12 (10 µM) | 0.212
Cc1nc(NC(=O)N2CCC[C@H]2C(N)=O)sc1-c1ccnc(C(C)(C)C(F)(F)F)c1 [alpelisib] (10 µM) | 0.0577
C[C@@H](O)[C@@H]1NC(=O)[C@H](CCCCN)NC(=O)[C@@H](Cc2c[nH]c3ccccc23)NC(=O)[C@H](Cc2ccccc2)NC(=O)[C@@H](NC(=O)[C@H](N)Cc2ccccc2)CSSC[C@@H](C(=O)N[C@H](CO)[C@@H](C)O)NC1=O [octreotide] (10 µM) | 0.0589
CCOC(=O)[C@H](CCc1ccccc1)N[C@H]1CS[C@H](c2cccs2)CN(CC(=O)O)C1=O [temocapril] (10 µM) | 0.0304
O=C(O)[C@H](O)c1ccccc1 [mandelic-acid] (10 µM) | -0.0448
COc1cc2c(cc1OC)[C@H](C)NCC2 [Isoquinoline,-6,7-dimethoxy-1-methyl-1,2,3,4-tetrahydro,] (10 µM) | 0.0205
CCC[C@@H]1CC2=CC(=O)CC[C@]2(C)[C@H]2CC[C@@]3(C)[C@@H](CC[C@@]3(O)CCC(=O)O)[C@H]12 (10 µM) | 0.105
Fc1ccc(-c2cncc(CN3CCN(c4cccc5c4OCCO5)CC3)c2)cc1 [adoprazine] (10 µM) | 0.131
CN(C(=O)CCCOc1ccc2[nH]c(=O)ccc2c1)C1CCCCC1 [cilostamide] (10 µM) | -0.131
Cc1ncc(C[n+]2csc(CCOP(=O)(O)OP(=O)(O)O)c2C)c(N)n1 [thiamine-pyrophosphate] (10 µM) | 0.112
COc1ccc(-c2oc3cc(OC)ccc3c2C(=O)c2ccc(C#N)cc2)cc1 (10 µM) | 0.111
CCCN(CCC)C1Cc2cc(OC)c(OC)cc2C1 (10 µM) | 0.231
CC(COc1ccccc1Cc1ccccc1)N1CCCCC1 (configuration not stated) [benproperine] (10 µM) | 0.214

SMILES | morphology score
CC(=O)NO [acetohydroxamic-acid] (10 µM) | -0.0513
CC(=O)OCC(=O)[C@@]1(O)CC[C@H]2[C@@H]3CCC4=CC(=O)CC[C@]4(C)[C@@]3(F)[C@@H](O)C[C@@]21C (10 µM) | 0.0369
NC[C@@H](O)CC(=O)O [aminohydroxybutyric-acid] (10 µM) | 0.226
CC(C)c1cc(CNc2nc(Nc3cc(C4CC4)[nH]n3)cc(N3CCN(C)CC3)n2)on1 (10 µM) | -0.0949
O=C1N(c2ccccc2)c2ccccc2C1(Cc1ccncc1)Cc1ccncc1 [linopirdine] (10 µM) | 0.249
N[C@@H](CSS(=O)(=O)O)C(=O)O [S-sulfo-L-cysteine] (10 µM) | 0.254
CCOC(=O)[C@H](Cc1ccc([N+](=O)[O-])cc1)NC(=O)c1ccccc1 (10 µM) | 0.37
COc1cc2c(Nc3ccc(NC(=O)c4ccccc4)cc3)ncnc2cc1OCCCN1CCOCC1 (10 µM) | -0.13
Cc1cc(C)cc(NC(=O)Cc2ccc(OC(C)(C)C(=O)O)cc2)c1 [efaproxiral] (10 µM) | -0.103
N[C@@H](Cc1cc(I)c(Oc2ccc(O)c(I)c2)c(I)c1)C(=O)O [liothyronine] (10 µM) | 0.106
OC(c1ccccc1)(c1ccccc1)C12CC[N+](CCOCc3ccccc3)(CC1)CC2 [umeclidinium] (10 µM) | 0.162
COc1ccc2c(c1)/C(=C/c1cnc[nH]1)C(=O)N2 (0.833333 µM) | -0.0607
NC[C@H]1O[C@H](O[C@H]2[C@H](O[C@@H]3O[C@H](CO)[C@@H](O)[C@H]3O)[C@@H](O)[C@H](N)C[C@@H]2N)[C@H](N)[C@@H](O)[C@@H]1O [ribostamycin-sulfate] (10 µM) | 0.199
CNC(=O)c1ccc2c(c1)CCO[C@H]2CCN1CCN(c2ccc(C(N)=O)cc2)CC1 (10 µM) | 0.0173
C[C@H](N)Cc1cccc(O)c1 [gepefrine] (10 µM) | -0.0218
Oc1ccc(-c2c(-c3ccccc3)nn3c(C(F)(F)F)cc(C(F)(F)F)nc23)cc1 (10 µM) | 0.0465
